Assay outcomes: PubChem BioAssay, National Center for Advancing Translational Sciences (NCATS)
Rows were chosen to be rich in hits. Some 9.5% of all compounds tested hit in one or more screens of this group.
RE007 growth inh = less growth of the S. pombe RE007 Vpr strain; S. pombe RE007 Vpr strain, BacTiter-Glo ATP luminescence, 24 h; Potency, µM (highest dose often 92.2 µM), inactives show at the highest dose activity change, negative = less growth, actives largely listed as inhibitors; 360,000 tested, 0.21% active; active means well fitted falling curve with a large enough effect; inconclusive means small, poorly fitted or top-dose-only effect; inactive means no such curve, though single readings can be large or run the other way; further: on the % scale 0 is the no-effect control and ±100 the full control effect; nearly all actives have a fitted effect of over 50% in size
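Fission yeast strain RE007, carrying one chromosomally integrated HIV-1 vpr copy, was seeded at OD 0.01 in PMG+AL medium with 23 nL pinned compound. After 24 h at 30 °C and 99% humidity, viability was read by BacTiter-Glo luminescence.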
Pf growth 48h = inhibits P. falciparum growth in the first generation, 48 h; P. falciparum luciferase growth in erythrocytes, 48 h; Potency, µM (titrated, usually from 28.7 µM), for the others: at the highest dose activity change, negative = inhibition, most hits filed as inhibitors; 310,000 tested, 5.9% active; AID 504832; active means well fitted inhibition curve with a large enough effect; inconclusive means small, poorly fitted or top-dose-only effect, or another doubt; inactive means no such curve, though single readings can be large or run the other way; further: on the % scale 0 is the no-effect control and ±100 the full control effect
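Cell-based growth assay: transgenic P. falciparum expressing firefly luciferase, cultured in red cells within RPMI 1640 containing 0.5% w/v Albumax, 24 mM bicarbonate and gentamycin. A drop in luciferase activity indicates inhibition.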
NS1 function inh = influenza NS1 inhibition. AID 2326. Potency, µM (top dose mostly 46.1 µM), for inactives: at the top dose activity, positive = more growth. 270,000 tested, 0.4% active; further: actives are rising curves; nearly all actives have a fitted effect of over 50% in size
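In this qHTS, NS1 from influenza A is expressed in budding yeast, where it slows growth. Cells are switched from glucose to 2% galactose medium (pH 6.0, -URA), treated with compound, and growth recovery is read at OD600.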
SARS PLP yeast = SARS-CoV PLP inhibition in yeast; S. cerevisiae expressing SARS-CoV PLpro, growth rescue; Potency, µM (series often up to 32.9 µM), without a hit: at the top dose activity, positive = growth rescue, usual class: activators; 330,000 tested, 0.19% active; AID 485353; further: 0% is about no effect; nearly all actives have a fitted effect of over 55% in size
Pf growth 96h = P. falciparum growth inhibition at 96 hours; AID 504834; 320,000 tested, 6.9% active; Potency, µM (series often up to 28.7 µM), for the others: top-dose activity change, negative = inhibition, most hits filed as inhibitors; P. falciparum luciferase reporter growth, 96 h; active means well fitted inhibition curve with a large enough effect; inconclusive means small, poorly fitted or top-dose-only effect, or another doubt; inactive means no such curve, though single readings can be large or run the other way; further: on the % scale 0 is the no-effect control and ±100 the full control effect
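Compounds incubated with erythrocytes infected by luciferase-expressing P. falciparum (2% hematocrit, 0.05% parasitemia final) for 96 hours, 37 C in 5% CO2. Growth inhibition scored as decreased luciferase luminescence.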
Starred values were filed as active, the others as inactive. Unless noted, the call rests on the fitted dose curve. Potency means the concentration at half of the fitted maximal effect.

For O=C(CNc1cccc(C(F)(F)F)c1)N/N=C/c1cccc(Br)c1 the results were RE007 growth inh 7%, Pf growth 48h 9%, NS1 function inh -4%, SARS PLP yeast 23% and Pf growth 96h 8%.
O=C(Nc1cccnc1)c1cc(-c2cc(Cl)ccc2O)n[nH]1 was read as RE007 growth inh 5%, Pf growth 48h inconclusive, NS1 function inh 3%, SARS PLP yeast 0% and Pf growth 96h 0.74µM*.
COCCn1c(SCC(=O)Nc2ccc(F)cc2)nc2c([nH]c3ccccc32)c1=O was read as RE007 growth inh 4%, Pf growth 48h inconclusive, NS1 function inh 7%, SARS PLP yeast -2% and Pf growth 96h 3.3µM*.
For Cc1cccc(N2CCN(C(=O)C3CCC(CNS(=O)(=O)c4cccs4)CC3)CC2)c1C (stereo not drawn) the results were RE007 growth inh 1%, Pf growth 48h 5.2µM*, NS1 function inh 11%, SARS PLP yeast -1% and Pf growth 96h -3%.
Screening COc1cccc(C(=O)COc2ccc(NC(=O)c3cccs3)cc2)c1 returned RE007 growth inh 13%, Pf growth 48h 12µM*, NS1 function inh 18%, SARS PLP yeast 2% and Pf growth 96h inconclusive.
Screening Cc1ccc(N(C)C(=O)CCS(=O)(=O)c2ccc3c(c2)oc(=O)n3C)cc1 returned RE007 growth inh 9%, Pf growth 48h 21%, NS1 function inh 8%, SARS PLP yeast -2% and Pf growth 96h 15µM*.
For O=C(CSc1nc(=O)n2ccccc2n1)N1N=C(c2cccs2)CC1c1ccc(F)cc1 (stereo not drawn) the results were RE007 growth inh -2%, Pf growth 48h inconclusive, SARS PLP yeast -4% and Pf growth 96h inconclusive.
For O=P(c1ccccc1)(c1ccccc1)c1nc(-c2ccccc2)oc1NCc1ccccc1 the results were RE007 growth inh 11%, Pf growth 48h 5.9µM*, SARS PLP yeast 0% and Pf growth 96h 9.3µM*.
`Cc1ccc(O)c(-c2cc(C(=O)Nc3cccnc3)[nH]n2)c1` gave RE007 growth inh 3%, Pf growth 48h 3.7µM*, NS1 function inh 6%, SARS PLP yeast -2% and Pf growth 96h 2.9µM*.
For COc1cc(OC)c(NC2c3ccccc3C(=O)N2c2cc(C)ccn2)cc1Cl (stereo not drawn) the results were RE007 growth inh 1%, Pf growth 48h -12%, NS1 function inh -45%, SARS PLP yeast 9% and Pf growth 96h 12µM*.
Screening Cc1ccc(NS(=O)(=O)c2cccc3nsnc23)cc1 returned RE007 growth inh -14%, Pf growth 48h inconclusive, NS1 function inh -3%, SARS PLP yeast -1% and Pf growth 96h -5%.
Screening COc1ccc(C(=O)NCCCc2nc3ccccc3n2Cc2ccccc2C)cc1OC returned RE007 growth inh 4%, Pf growth 48h inconclusive, NS1 function inh -82%, SARS PLP yeast 5% and Pf growth 96h 9.3µM*.
Screening COC(=O)c1cc2oc(C)cc2n1CC(=O)Nc1ccc(OC)c(OC)c1OC returned Pf growth 48h 1.7µM*, NS1 function inh -12%, SARS PLP yeast 10% and Pf growth 96h inconclusive.
For CCNC(=O)c1sc2cc(C)ccc2c1Cl the results were RE007 growth inh -2%, Pf growth 48h 37%, NS1 function inh 12%, SARS PLP yeast 1% and Pf growth 96h 13µM*.
`C[N+]1(C)C2CCC1CC(OC(=O)c1ccco1)C2` (stereo not drawn) gave RE007 growth inh 3%, Pf growth 48h -18%, NS1 function inh 9%, SARS PLP yeast 1% and Pf growth 96h -16%.
O=C1c2cccc([N+](=O)[O-])c2C(=O)N1c1ncn[nH]1 was read as NS1 function inh 7%.
CC(=O)N/C(=C\c1ccccc1)C(=O)OC/C=C/c1ccccc1 was read as RE007 growth inh 18%, Pf growth 48h 7%, NS1 function inh -15%, SARS PLP yeast -12% and Pf growth 96h 21%.
Screening CCCCn1c(-c2ccc(F)c(F)c2)nc2cc3[nH]c(=O)c(C(C)C)nc3cc21 returned RE007 growth inh 0%, Pf growth 48h -80%, NS1 function inh 20%, SARS PLP yeast 6% and Pf growth 96h inconclusive.
COc1ccc(OC)c(/C=C/C(=O)N2CCN(S(=O)(=O)c3cc(C)ccc3C)CC2)c1 was read as RE007 growth inh -9%, Pf growth 48h inconclusive, SARS PLP yeast 5% and Pf growth 96h inconclusive.
